Results published in PubChem BioAssay (NCATS).
Results filed as inconclusive are left out. A number with no mark means an inactive call. The call rests on the fitted dose curve; in most records, active means well fitted curve in the direction sought with a large enough effect in the signal ratio (not every such curve was filed as active); inconclusive means small, poorly fitted or top-dose-only effect, or effect the other way, or a change in a side signal; inactive means no such curve, though single readings can be large or run the other way; the % refers to the signal ratio.

Each compound was assayed against Tyrosine-protein phosphatase non-receptor type substrate 1 (Homo sapiens) + Leukocyte surface antigen CD47 (Homo sapiens) (UniProt P78324+Q08722) (assay: CD47-SIRPalpha protein protein interaction - HTRF assay qHTS validation (AID 1347058; further: 0% is about no effect)). Details: TR-FRET HTRF CD47-His / biotin-SIRPalpha binding, ratio 665/615; series mostly up to 38.3 µM; activity change, negative = inhibition: at the top concentration.
Chain of Tyrosine-protein phosphatase non-receptor type substrate 1 (Homo sapiens) + Leukocyte surface antigen CD47 (Homo sapiens) (P78324 whole entry, looked up): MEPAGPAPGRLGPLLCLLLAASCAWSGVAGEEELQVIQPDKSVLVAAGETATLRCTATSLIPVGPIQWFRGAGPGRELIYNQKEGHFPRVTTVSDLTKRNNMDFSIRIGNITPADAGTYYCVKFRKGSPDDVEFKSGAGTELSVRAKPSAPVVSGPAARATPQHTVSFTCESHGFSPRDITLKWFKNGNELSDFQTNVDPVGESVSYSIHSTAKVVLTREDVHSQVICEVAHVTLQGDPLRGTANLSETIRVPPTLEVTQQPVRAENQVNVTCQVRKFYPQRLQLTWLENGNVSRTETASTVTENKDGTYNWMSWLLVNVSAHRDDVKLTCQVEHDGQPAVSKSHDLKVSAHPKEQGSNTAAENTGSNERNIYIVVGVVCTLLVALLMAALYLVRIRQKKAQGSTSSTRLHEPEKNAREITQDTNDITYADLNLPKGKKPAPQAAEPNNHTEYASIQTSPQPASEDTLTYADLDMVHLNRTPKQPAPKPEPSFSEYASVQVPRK
Chain of Tyrosine-protein phosphatase non-receptor type substrate 1 (Homo sapiens) + Leukocyte surface antigen CD47 (Homo sapiens) (Q08722 whole entry, looked up): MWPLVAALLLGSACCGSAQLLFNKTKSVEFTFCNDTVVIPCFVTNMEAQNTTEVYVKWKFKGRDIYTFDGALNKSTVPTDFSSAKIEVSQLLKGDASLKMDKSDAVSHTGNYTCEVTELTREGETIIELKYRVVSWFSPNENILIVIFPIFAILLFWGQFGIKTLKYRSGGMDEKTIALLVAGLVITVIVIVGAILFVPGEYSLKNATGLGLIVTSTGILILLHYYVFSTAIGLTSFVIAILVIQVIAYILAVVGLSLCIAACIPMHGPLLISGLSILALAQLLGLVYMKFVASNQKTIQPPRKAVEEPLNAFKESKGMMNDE
Source text: SIRPalpha is a myeloid cell expressed immunomodulatory receptor that binds the tumor expressed immune checkpoint CD47. Therapeutic disruption of this interaction leads to immune-mediated tumor rejection. This assay was used to quantitate CD47-SIRPalpha binding biochemically and evaluate chemical libraries for novel CD47-SIRPalpha inhibitors. To recapitulate the biological interaction of CD47 and SIRPalpha, we designed expression constructs to produce their recombinant, soluble, extracellular interaction domains. CD47 was produced with an N-terminal 6His tag. SIRPalpha was produced with an N-terminal Avi-Tag for site-specific biotin incorporation. The CD47-SIRPalpha interaction was measured by TR-FRET using affinity tag linked reagents (anti-6His-Eu donor and streptavidin-XL665 acceptor). SIRPalpha without biotin incorporation was used as a positive control inhibitor.
SEQUENCE No. (e.g., 1, 2, 3, etc.); […] (e.g., Cells, Incubation, Reagent, etc.); VALUE and DESCRIPTION.
1a. Reagent. 3 uL CD47-His (12.5 nM) and Anti-His Eu Donor reagent (0.7 nM) added to respective wells in Assay buffer; white/solid bottom high base, med bind 1536-well plates (Greiner 789075)
1b. Reagent. 2 uL Assay buffer negative control for background fluorescence
2. Reagent. 23 nL library compounds (7-pt, 1:4 intraplate titration series) or DMSO control transferred by Pin Tool
3. Centrifuge. Centrifuge plate for 30 s at 1000 RPM
4. Incubation.#Incubate reagents at room temperature for 30 min, protected from light
5. Reagent. 2 uL SIRPalpha-biotin (100 nM) in Assay buffer
6. Incubation.#Incubate reagents at room temperature for 30 min, protected from light
7. Reagent. 1 uL SAV-XL665 (85 nM) acceptor reagent added to respective wells
8. Centrifuge. Centrifuge plate for 30 s at 1000 RPM
9. Incubation. Incubate reagents at room temperature for 30 min, protected from light
10. Detector. Measure Top TR-FRET on EnVision (Eu/APC filter set); calculate ratio Ch1/Ch2
1. Assay buffer composition.#Phosphate buffered saline (PBS; 10 mM Phosphate, 137 mM NaCl, and 2.7 mM KCl; pH 7.4), 0.05% IGEPAL CA-630
2. 23nL of […] library compounds (7 plates) or DMSO vehicle control transferred to 9 Greiner white/solid bottom high base, TC plates in 7 interplate 1:5 titrations (see Yasgar, A. et al. 2008) with Pintool. Two of the 9 plates are DMSO-only in compound field at beginning and end of compound library-treated plates.
10. Detector settings#Mirror = LANCE/DELFIA Dual Enh; Ex. Filter = UV2[TRF] 320; Em. Filter = APC 665; 2nd Em. Filter = Europium 615; Measurement h = 6.5; Ex. light (%) = 100; Delay = […]; Window t = 100 us; No. Seq. windows = 1; Time between flashes = 2000us; No. of flashes = 100; No. of flashes for 2nd detector = 100; Calculation: "Ratio Ch1/Ch2"

Compound | activity change, negative = inhibition [%]
Cc1cccc(-c2[nH]ncc2-c2ccc3ncccc3n2)n1 | -0.215
NCCCCNCCCN | 0.62
Nc1nc(OCc2ccccc2)c2[nH]cnc2n1 | 2.28
Oc1ccc2ccccc2c1SSc1c(O)ccc2ccccc12 | -11.4
O=C(CCc1ccc(O)cc1)c1c(O)cc(O)cc1O | -0.0113
Cc1cc(Cl)ccc1OCCCC(=O)NO | 1.24
COc1ccccc1N1CCN(CCN(C(=O)C2CCCCC2)c2ccccn2)CC1 | 4.63
CN(C)CCCC1(c2ccc(F)cc2)OCc2cc(C#N)ccc21 (stereo not drawn) | 3.28
Clc1ccc2c(N3CCN(CCCN4CCN(c5ccnc6cc(Cl)ccc56)CC4)CC3)ccnc2c1 | 0.102
O=c1cc(N2CCOCC2)oc2c(-c3ccccc3)cccc12 | 0.555
C[C@@H](c1ncncc1F)[C@](O)(Cn1cncn1)c1ccc(F)cc1F | -5.89
O=C1c2c(O)cc(O)cc2OC(c2ccc(O)c(O)c2)C1O (stereo not drawn) | 0.898
C[C@@H](N)C1CCC(C(=O)Nc2ccncc2)CC1 (stereo partly drawn) | 0.918
CC(C)c1ccc2c(c1)c(SC(C)(C)C)c(CC(C)(C)C(=O)O)n2Cc1ccc(Cl)cc1 | 1.52
CC(=O)N1CCN(c2ccc(OC[C@H]3CO[C@](Cn4ccnc4)(c4ccc(Cl)cc4Cl)O3)cc2)CC1 | 0.148
O=C(O)c1cccnc1Nc1cccc(C(F)(F)F)c1 | -1.96
Cc1c(OCC(F)(F)F)ccnc1CS(=O)c1nc2ccccc2[nH]1 (stereo not drawn) | -1.02
CNC[C@H](O)c1ccc(O)c(O)c1 | 7.27
CCOC(=O)C(C)Oc1cccc2c(=O)n(CC(=O)Nc3ccc4c(c3)OCCO4)ccc12 (stereo not drawn) | -0.658
CCOC(=O)C1=C(O)C(=O)N(Cc2ccccc2)C1 | -1.75
c1cnc2cc3c(cc2n1)C1CNCC3C1 | 6.86
C[C@H](Cc1ccc(O)c(O)c1)[C@@H](C)Cc1ccc(O)c(O)c1 | -11.5
NNc1nncc2ccccc12 | 4.56
COc1cc2c(cc1OC)C1CC(=O)C(CC(C)C)CN1CC2 (stereo not drawn) | 9.82
COc1ccc2cc([C@H](C)C(=O)O)ccc2c1 | -1.59
CN(C)C(=O)[C@H](O)[C@H](Cc1ccccc1)NC(=O)c1cc2cc(Cl)ccc2[nH]1 | -0.783
O=C(c1ccccc1)c1ccc2n1CCC2C(=O)O (stereo not drawn) | 2.51
CCN(CC)C(=S)SSC(=S)N(CC)CC | -1.56
